Data published in PubChem BioAssay (EPA / NIEHS).
Results filed as inconclusive are left out. Calls of active or inactive are those of the source. The calls were made as follows: active = hit-call score of the fitted dose curve at least 0.9, where 1 is the maximum; inconclusive = response in the unintended direction; inactive = score below 0.9.

Columns and labels:
[1] = molecular target: Cellular tumor antigen p53 (Homo sapiens) (UniProt P04637); assay: TOX21_p53_BLA_p2_ratio: Tox21 HCT-116 p53 Agonism Beta-lactamase Assay, Ratio, Phase 2 (AID 2283592)
Method in brief: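 HCT116 p53-bla; 4000 cells/well; 5 h pre-incubation; cpd in DMSO, 217-fold dilution; 16 h 37C/5% CO2; CCF4-AM 2 h RT; Ex 405, Em 460/530 ratio; DMSO = baseline; positive fitting direction.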

[2] = TOX21_p53_BLA_p3_viability: Viability Assessment in the Tox21 HCT-116 p53 Agonism Beta-lactamase Assay, Phase 3 (AID 2283593);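 also: cells exposed to compound for 16 h before reading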
Method in brief: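 HCT-116 cells (4000/well) rested 5 h at 37C, then got DMSO compounds by pin tool (217-fold dilution) for 16 h at 37C, 5% CO2. After the bla read, CellTiter-Glo was added and luminescence read at 30 min, room temperature.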

[3] = molecular target: Cellular tumor antigen p53 (Homo sapiens) (UniProt P04637); assay: TOX21_p53_BLA_p3_ratio: Tox21 HCT-116 p53 Agonism Beta-lactamase Assay, Ratio, Phase 3 (AID 2283596)
Method in brief: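 HCT116 p53-bla cells (4000/well) given compound in DMSO (217-fold dilution) after 5 h, incubated 16 h at 37C. CCF4-AM substrate 2 h at room temperature; 460/530 nm emission ratio, gain fitted against DMSO.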

[4] = TOX21_p53_BLA_p4_viability: Viability Assessment in the Tox21 HCT-116 p53 Agonism Beta-lactamase Assay, Phase 4 (AID 2283597);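 also: hits lower the luminescence signal meaning cytotoxicity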
Method in brief: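 Cells plated, 5 h pre-incubation; DMSO compounds pinned (217-fold dilution); 16 h, 37C/5% CO2; CCF4-AM 2 h RT; CellTiter-Glo 30 min RT; luminescence read.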

[5] = molecular target: Cellular tumor antigen p53 (Homo sapiens) (UniProt P04637); assay: TOX21_p53_BLA_p5_ratio: Tox21 HCT-116 p53 Agonism Beta-lactamase Assay, Ratio, Phase 5 (AID 2283599)
Method in brief: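 HCT-116 cells carrying a p53-inducible beta-lactamase reporter were seeded at 4000 cells/well and dosed after 5 h with compound in DMSO (217-fold dilution). After 16 h at 37C, CCF4-AM substrate was added for 2 h, and the 460/530 nm emission ratio was scored as gain-of-signal versus DMSO.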

[6] = TOX21_p53_BLA_p5_viability: Viability Assessment in the Tox21 HCT-116 p53 Agonism Beta-lactamase Assay, Phase 5 (AID 2283600)
Method in brief: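 4000 cells/well; 5 h pre-incubation; DMSO compounds pin-transferred, 217-fold dilution; 16 h, 37C/5% CO2; CCF4-AM 2 h RT; CellTiter-Glo 30 min RT; luminescence.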

[7] = TOX21_p53_BLA_p2_viability: Viability Assessment in the Tox21 HCT-116 p53 Agonism Beta-lactamase Assay, Phase 2 (AID 2283591);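 also: compound exposure lasted 16 h at 37 °C; actives lower the ATP signal meaning cytotoxicity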
Method in brief: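 HCT-116 p53-bla cells (4000/well) rested 5 h at 37C, then received compounds in DMSO (217-fold dilution) for 16 h at 37C, 5% CO2. After the CCF4 read, CellTiter-Glo was added; ATP luminescence was read after 30 min at room temperature.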

[8] = molecular target: Cellular tumor antigen p53 (Homo sapiens) (UniProt P04637); assay: TOX21_p53_BLA_p4_ratio: Tox21 HCT-116 p53 Agonism Beta-lactamase Assay, Ratio, Phase 4 (AID 2283601)
Method in brief: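 HCT116 cells carrying an inducible beta-lactamase reporter were plated at 4000 cells/well, rested 5 h, then exposed to compounds in DMSO (217-fold dilution) for 16 h at 37C. CCF4-AM substrate was loaded 2 h at room temperature; 460/530 nm emission ratio scored gain-of-signal versus DMSO.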

Sequence of Cellular tumor antigen p53 (Homo sapiens) (P04637 whole entry, looked up): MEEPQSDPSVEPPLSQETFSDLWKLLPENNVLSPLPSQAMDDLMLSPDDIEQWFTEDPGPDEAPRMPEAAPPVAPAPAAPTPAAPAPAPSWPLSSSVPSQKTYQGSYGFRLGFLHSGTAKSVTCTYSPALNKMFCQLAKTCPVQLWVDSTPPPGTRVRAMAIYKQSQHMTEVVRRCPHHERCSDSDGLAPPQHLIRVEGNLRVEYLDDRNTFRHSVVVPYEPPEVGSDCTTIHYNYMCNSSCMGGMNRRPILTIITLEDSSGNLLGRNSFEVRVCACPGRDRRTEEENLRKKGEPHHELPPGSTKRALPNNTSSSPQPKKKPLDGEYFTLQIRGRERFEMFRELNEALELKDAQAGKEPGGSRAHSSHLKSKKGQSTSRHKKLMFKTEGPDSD

Oc1ccc2c3c1O[C@H]1[C@@H](O)C=C[C@H]4[C@H](C2)NCC[C@@]341
outcome [1]: inactive | outcome [2]: inactive | outcome [3]: inactive | outcome [4]: inactive | outcome [5]: inactive | outcome [6]: inactive

CCC(C(N)=O)N1CCCC1=O (stereo unspecified)
outcome [7]: inactive | outcome [5]: inactive | outcome [6]: inactive | outcome [8]: inactive

CC1CN1 (stereo unspecified)
outcome [1]: inactive | outcome [2]: inactive | outcome [3]: inactive | outcome [4]: inactive

CCN(C(C)=O)c1cccc(-c2ccnc3c(C#N)cnn23)c1
outcome [7]: inactive | outcome [5]: inactive | outcome [6]: inactive | outcome [8]: inactive

Clc1ccc(CO/N=C(\Cn2ccnc2)c2ccc(Cl)cc2Cl)c(Cl)c1
AC50 [1]: 38.7 µM (active) | outcome [2]: inactive | AC50 [3]: 42.8 µM (active) | AC50 [4]: 33.4 µM (active) | AC50 [5]: 36.3 µM (active) | outcome [6]: inactive | AC50 [8]: 33 µM (active)

c1ccc(C2(c3ccccc3)CC2C2=NCCN2)cc1 (stereo unspecified)
outcome [7]: inactive | outcome [4]: inactive | outcome [6]: inactive

O=C(N/N=C/c1ccc([N+](=O)[O-])o1)c1cc([N+](=O)[O-])cc([N+](=O)[O-])c1O
outcome [1]: inactive | outcome [2]: inactive | outcome [3]: inactive | AC50 [4]: 23 µM (active) | outcome [5]: inactive | outcome [6]: inactive | outcome [8]: inactive

C=CC(=C)C
outcome [7]: inactive | outcome [6]: inactive

N#CNC#N
outcome [7]: inactive | outcome [4]: inactive | outcome [6]: inactive | outcome [8]: inactive

CS(=O)(=O)Cl
outcome [7]: inactive | outcome [4]: inactive | outcome [6]: inactive

ClC=CCl
outcome [1]: inactive | outcome [2]: inactive | outcome [3]: inactive | outcome [4]: inactive | outcome [5]: inactive | outcome [6]: inactive | outcome [8]: inactive

CCOC(=O)c1cn2nc(OP(=S)(OCC)OCC)cc2nc1C
outcome [7]: inactive | outcome [4]: inactive | outcome [8]: inactive

COC1=CC=C2[C@H]3Cc4ccc(OC)c5c4[C@@]2(CCN3C)[C@H]1O5
outcome [1]: inactive | outcome [2]: inactive | outcome [3]: inactive | outcome [4]: inactive | outcome [5]: inactive | outcome [6]: inactive | outcome [8]: inactive

O=[N+]([O-])c1cc(I)c(O)c(I)c1
AC50 [1]: 17.7 µM (active) | AC50 [2]: 5.69 µM (active) | AC50 [3]: 2.65 µM (active) | AC50 [4]: 11.3 µM (active) | AC50 [5]: 24.2 µM (active) | AC50 [6]: 11 µM (active) | AC50 [8]: 18 µM (active)

Nc1ccncc1
outcome [1]: inactive | outcome [2]: inactive | outcome [3]: inactive | outcome [4]: inactive | outcome [5]: inactive | outcome [6]: inactive | outcome [8]: inactive

N[C@@H]1C[C@H]1c1ccccc1
outcome [1]: inactive | outcome [2]: inactive | outcome [3]: inactive | outcome [4]: inactive | outcome [5]: inactive

N#CC(C#N)=Cc1cc(O)c(O)c(O)c1
outcome [1]: inactive | outcome [2]: inactive | outcome [3]: inactive | outcome [4]: inactive | outcome [5]: inactive | outcome [6]: inactive | outcome [8]: inactive

O=C(Cl)c1ccccc1
outcome [1]: inactive | outcome [2]: inactive | outcome [3]: inactive | outcome [4]: inactive | outcome [5]: inactive | outcome [6]: inactive | outcome [8]: inactive

CN(C)CCCCCCN(C)C
outcome [7]: inactive | outcome [6]: inactive | outcome [8]: inactive

CNC(C)(C)Cc1ccccc1
outcome [7]: inactive | outcome [5]: inactive | outcome [6]: inactive | outcome [8]: inactive
